Assay results published in publication PMC4336329 (PLoS ONE, 2015).
Screen size: about 310,000 compounds; about 14,000 (4.5%) showed an effect of 50% or more. Effects have a minus sign here. The list comes from a sample in which strong results are over-represented; it also holds similar structures and randomly drawn compounds.

Target: human ether-à-go-go-related gene (hERG) potassium channel (human, UniProt Q12809)
Test: primary screen, population patch clamp on CHO cells stably expressing hERG; higher = less effect of the substance
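Also: peak tail current of the secondary pulse compared with the same well before compound.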

human ether-à-go-go-related gene (hERG) potassium channel, sequence (Q12809 whole entry, looked up): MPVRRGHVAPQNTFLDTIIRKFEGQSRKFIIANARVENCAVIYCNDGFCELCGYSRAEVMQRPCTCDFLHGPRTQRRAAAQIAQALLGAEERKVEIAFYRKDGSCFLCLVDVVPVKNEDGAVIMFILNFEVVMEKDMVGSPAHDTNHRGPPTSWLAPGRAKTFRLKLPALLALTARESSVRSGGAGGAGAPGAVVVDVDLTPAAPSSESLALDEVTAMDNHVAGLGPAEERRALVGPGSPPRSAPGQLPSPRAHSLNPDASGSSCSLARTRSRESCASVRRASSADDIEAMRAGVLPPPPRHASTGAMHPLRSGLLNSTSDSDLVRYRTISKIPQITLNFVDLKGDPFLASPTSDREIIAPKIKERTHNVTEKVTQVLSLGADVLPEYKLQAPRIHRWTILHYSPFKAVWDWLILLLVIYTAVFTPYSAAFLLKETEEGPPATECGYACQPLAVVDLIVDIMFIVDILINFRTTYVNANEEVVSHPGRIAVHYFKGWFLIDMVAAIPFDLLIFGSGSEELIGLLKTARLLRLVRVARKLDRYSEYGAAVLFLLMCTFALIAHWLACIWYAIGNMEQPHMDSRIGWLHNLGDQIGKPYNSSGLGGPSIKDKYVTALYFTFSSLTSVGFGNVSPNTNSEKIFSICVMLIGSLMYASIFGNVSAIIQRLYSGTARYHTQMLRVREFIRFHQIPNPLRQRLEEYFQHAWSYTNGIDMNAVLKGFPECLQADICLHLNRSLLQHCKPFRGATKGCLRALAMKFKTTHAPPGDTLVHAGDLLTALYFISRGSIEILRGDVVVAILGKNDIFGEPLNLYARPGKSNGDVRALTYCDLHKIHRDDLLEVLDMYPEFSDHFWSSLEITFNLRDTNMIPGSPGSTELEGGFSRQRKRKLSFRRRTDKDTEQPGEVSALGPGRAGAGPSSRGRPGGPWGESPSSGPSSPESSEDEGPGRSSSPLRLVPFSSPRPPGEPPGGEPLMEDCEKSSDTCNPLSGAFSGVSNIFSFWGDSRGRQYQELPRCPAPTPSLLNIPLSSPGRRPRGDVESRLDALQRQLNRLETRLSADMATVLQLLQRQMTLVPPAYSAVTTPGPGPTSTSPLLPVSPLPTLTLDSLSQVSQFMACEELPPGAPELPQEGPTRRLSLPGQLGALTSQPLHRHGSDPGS

In order of rising “hERG current change (%, negative = inhibition) at 10uM” value:
1. O=C(CSc1nc(=O)n(CCN2CCOCC2)c2c1CCC2)Nc1ccc(OC(F)(F)F)cc1  -71.8%
2. CCN(CC)CCn1c2c(c(SCC(=O)Nc3ccc(F)c(F)c3)nc1=O)CCC2  -70.5%
3. CCN(CC)CCCn1c2c(c(SCC(=O)Nc3ccc(OC(F)(F)F)cc3)nc1=O)CCC2  -67.7%
4. CCN(CC)CCCn1c2c(c(SCC(=O)Nc3cccc(C(C)=O)c3)nc1=O)CCC2  -59.4%
5. CCN(CC)CCCn1c2c(c(SCC(=O)Nc3ccc(F)c(F)c3)nc1=O)CCC2  -55.1%
6. O=C(CC1OC(=O)c2ccccc21)Nc1cc(S(=O)(=O)N2CCOCC2)ccc1OCC(F)(F)F (stereo not drawn)  -52.2%
7. CN1CCN(c2ccc([N+](=O)[O-])c(NCc3ccco3)c2)CC1  -51.9%
8. CC(CC(=O)Nc1cc(S(=O)(=O)N2CCOCC2)ccc1OCC(F)(F)F)c1ccccc1 (stereo not drawn)  -50.2%
9. O=C(c1ccccc1)N1CCN(c2ccc([N+](=O)[O-])c(NCc3ccco3)c2)CC1  -47.2%
10. CCN(CC)CCCn1c2c(c(SCC(=O)Nc3ccc4c(c3)OCO4)nc1=O)CCC2  -44.6%
11. CCN(CC)CCCn1c2c(c(SCC(=O)Nc3ccc4c(c3)OCCO4)nc1=O)CCC2  -43.4%
12. O=C(Nc1cc(S(=O)(=O)N2CCOCC2)ccc1OCC(F)(F)F)C1=COCCO1  -42.8%
13. CCN(CC)CCn1c2c(c(SCC(=O)Nc3ccc4c(c3)OCO4)nc1=O)CCC2  -39.2%
14. Clc1ccc(-c2nnc(SCc3ccon3)o2)c(Cl)c1  -33.9%
15. O=[N+]([O-])c1ccc(N2CCN(CCO)CC2)cc1NCc1ccco1  -32.2%
16. CCOc1ccc(S(=O)(=O)N2CCCCC2)cc1NC(=O)CC1OC(=O)c2ccccc21 (stereo not drawn)  -31.3%
17. CC(=O)c1cccc(NC(=O)CSc2nc(=O)n(CCCN3CCOCC3)c3c2CCC3)c1  -29.1%
18. O=[N+]([O-])c1ccc(N2CCNCC2)cc1NCc1ccco1  -28.2%
19. CCOc1ccc(NC(=O)CSc2nc(=O)n(CCN3CCOCC3)c3c2CCCC3)cc1  -28.1%
20. CC(C)Oc1ccc(S(=O)(=O)N2CCOCC2)cc1NC(=O)CC1OC(=O)c2ccccc21 (stereo not drawn)  -25%
21. CC12CCC(=O)N1C(C(=O)N1CCN(c3cccc(Cl)c3)CC1)CS2 (stereo not drawn)  -19.4%
22. CC(=O)c1cccc(NC(=O)CSc2nc(=O)n(CCN3CCOCC3)c3c2CCC3)c1  -17.6%
23. CN(C)CCn1c2c(c(SCC(=O)Nc3ccc4c(c3)OCCO4)nc1=O)CCC2  -16.1%
24. CN1C(=O)C(C)(C)c2cc(S(=O)(=O)N3CCCC(C(=O)NCc4ccc(Cl)cc4)C3)ccc21 (stereo not drawn)  -8.2%
25. CC(CC(=O)Nc1ccc(S(=O)(=O)N2CCOCC2)cc1)c1ccccc1 (stereo not drawn)  -4.25%
26. Cc1ccccc1-c1noc(-c2ccccc2C(=O)NCC2CCCO2)n1 (stereo not drawn)  -3.02%
27. COc1ccc(NC(=O)CSc2nc(=O)n(CCN3CCOCC3)c3c2CCC3)cc1  0.105%
28. C=CCn1c(O)c(C(CC)=NCc2ccc3c(c2)OCO3)c(=O)[nH]c1=O  3.09%
29. CCCCN=Cc1sc2ccc(OCC)cc2c1O  3.66%
30. CCOC(=O)COn1c2c(c3c4no[n+]([O-])c4ccc31)CCCC2  3.89%
31. COC(=O)CCC(=O)c1oc2ccc(OC)cc2c1N  4.41%
32. COc1cc(OC)cc(C(=O)NNC(=O)c2ccc(-n3cncn3)c([N+](=O)[O-])c2)c1  5.46%
33. CCOc1ccc(Br)cc1C(=S)N1CCCC1  9.29%
34. O=C1CCCC2=C1C(c1ccncc1)Nc1ccccc1N2 (stereo not drawn)  10.2%
35. CCN(CC)c1nc(Nc2ccc([N+](=O)[O-])cc2)nc(N(CC)CC)n1  11.1%
36. Cc1ccc(NC(=O)C2CCCN2C(=O)OCc2ccccc2)c(C)c1 (stereo not drawn)  12.7%
37. COC(=O)c1ccc(Oc2cc(C)nc(Cl)n2)cc1  13.9%
38. COc1ccc(NC(=O)[C@@H]2CCCN2C(=O)[C@@H]2Cc3ccccc3CN2C(=O)OC(C)(C)C)cc1  14.8%
39. COc1cc2c(cc1OC)C(C)N(C(=O)CCN1C(=O)C3C4C=CC(C4)C3C1=O)CC2 (stereo not drawn)  16%
40. CCN(CC)Cc1cc(C(=O)O)c(C)o1  19.4%
41. Cc1ccc(C)c2nc3sc(C(=O)O)cc3cc12  20.9%
42. O=C(CCn1c(=O)c2cccn2c2ccc(F)cc21)NCc1cccc(F)c1  23.4%
